Screening results (PubChem)
Sfp inh – qHTS Assay for Inhibitors of Bacillus subtilis Sfp phosphopantetheinyl transferase (PPTase); 310,000 tested, 3.5% active; 4'-phosphopantetheinyl transferase ffp (Bacillus subtilis), Q9F4F7; Biochemical Sfp PPTase activity, qHTS; Potency, µM, inactives show largest response in the series, negative = inhibition, hits mostly inhibitors;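 note: the enzyme is Sfp with the accession as filed and its product quenches rhodamine fluorescence; 0% = enzyme reaction without inhibitor and -100% = no enzyme wells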
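After 15 min at room temperature with compound, 15 nM Sfp received 5 uM rhodamine-CoA plus 12.5 uM BHQ-2-ybbR (50 mM Hepes pH 7.6, 10 mM MgCl2). Rate came from the fluorescence difference over 30 min, ex 525/em 598 nm.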
BAZ2B inh – qHTS Assay for Inhibitors of BAZ2B | Potency, µM (top dose mostly 114 µM), without a hit: top-dose activity change, negative = inhibition, actives largely listed as inhibitors | AID 504333, 2011 | Bromodomain adjacent to zinc finger domain protein 2B (Homo sapiens), Q9UIF8 | AlphaScreen BAZ2B-H3K14Ac peptide displacement | 360,000 tested, 4.4% active; note: % is set by controls: 0 for no effect and ±100 for the full control effect; nearly all actives have a fitted effect of over 60% in size
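Complex of BAZ2B and biotin-H3K14Ac (50 nM apiece) forms over 30 min at RT, then faces library compounds up to 110 uM for another 30 min; AlphaScreen beads added, 20 min dark incubation, luminescence read.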
HP1b chromo inh – HTS for Inhibitors of HP1-beta Chromodomain Interactions with Methylated Histone Tails; Chromobox protein homolog 1 (Homo sapiens), P83916; AlphaScreen HP1-beta / biotin-H3K9me3 peptide binding; Potency, µM (highest dose often 114 µM), for inactives: top-dose activity change, negative = inhibition, most hits filed as inhibitors; 390,000 tested, 0.56% active; note: nearly all actives have a fitted effect of over 70% in size
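HP1-beta protein (50 nM final) preincubated 30 min at room temperature with biotinylated H3(1-18)K9me3 peptide (50 nM) in PBS pH 7.4, 0.01% Tween-20, then compound added for 30 min. AlphaScreen streptavidin donor/nickel chelate acceptor beads (10 ug/mL final), 30 min dark, luminescence read.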
G9a block – qHTS Assay for Inhibitors of Histone Lysine Methyltransferase G9a. Potency, µM (doses to about 102 µM), without a hit: at the top dose activity, negative = inhibition, hits mostly inhibitors. G9a H3K9 monomethylation, AlphaScreen, 2 h. Histone-lysine N-methyltransferase EHMT2 (Homo sapiens), Q96KQ7. 350,000 tested, 8.8% active; note: % is set by controls: 0 for no effect and ±100 for the full control effect; nearly all actives have a fitted effect of over 75% in size
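G9a (20 nM) was preincubated 15 min with compound, then reacted 2 h at room temperature with 500 nM biotin-H3K9 peptide and 20 µM SAM. Monomethyl-H3K9 detected by AlphaScreen using anti-H3K9me1 antibody.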
JMJD2A Tudor – qHTS Assay for Inhibitors of JMJD2A-Tudor Domain; 390,000 tested, 4.4% active; Potency, µM (doses to about 114 µM), for inactives: top-dose activity change, negative = inhibition, actives largely listed as inhibitors; Lysine-specific demethylase 4A (Homo sapiens), O75164; AlphaScreen JMJD2A-Tudor / H3K4me3 peptide binding; AID 504339, 2011; note: % is set by controls: 0 for no effect and ±100 for the full control effect; nearly all actives have a fitted effect of over 50% in size
L3MBTL1 block – qHTS Assay for the Inhibitors of L3MBTL1 | Lethal(3)malignant brain tumor-like protein 1 (Homo sapiens), Q9Y468 | AlphaScreen L3MBTL1–H3K9me1 peptide binding | Potency, µM (top dose mostly 57.1 µM), without a hit: at the highest dose activity, negative = inhibition, most hits filed as inhibitors | 230,000 tested, 0.66% active; note: % is set by controls: 0 for no effect and ±100 for the full control effect; nearly all actives have a fitted effect of over 60% in size
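AlphaScreen assay: L3MBTL1 (50 nM final) was preincubated 30 min at room temperature with biotinylated H3(1-15)K9me1 peptide (75 nM final), then 30 min with library compounds; streptavidin donor and nickel chelate acceptor beads (10 ug/mL final) added, 30 min dark.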
The depositor's hits bear a star; ? = inconclusive; nt = no result shown; ! = not active in a repeat; [ ] = remark or other dose. Only some compounds are listed: those with a hit (about 12% of all), similar ones and a draw of the others. Calls come from the whole dose curve; as a rule, active = well fitted curve in the direction sought with a large enough effect; inconclusive = small, poorly fitted or top-dose-only effect, or another doubt; inactive = no such curve, though single readings can be large; an effect the other way counts as inactive or inconclusive. Potency is the fitted concentration of half-maximal effect.

SMILES	Sfp inh	BAZ2B inh	HP1b chromo inh	G9a block	JMJD2A Tudor	L3MBTL1 block
CCN(CC)c1ccc(NC(=O)COc2ccc(N(C)S(=O)(=O)c3cccs3)cc2)cc1	?	10µM*	-22%	7.9µM*	?	?
CCN1CCC[C@H]1CNC(=O)c1c(O)c(Cl)cc(Cl)c1OC	11%	-24%	37%	8.9µM*!	?	nt
O=C(O)CCc1ccc(-c2ccc(Br)cc2)n1CC(=O)O	-34%	?	9%	?	-25%	?
Cc1cc(C)c2nc(N3C(=O)C(O)=C(C(=O)c4ccco4)C3c3ccc(O)cc3)sc2c1 (configuration not stated)	nt	?	-8%	?	?	-16%
COc1ccc(NC(=O)c2c(NC(=O)c3ccc(Br)cc3)sc3c2CCCC3)cc1	nt	2%	38%	?	1%	nt
COc1cc(NC(=O)c2nn(C)c3c2COc2ccccc2-3)cc(OC)c1OC	nt	5%	59%	?	3%	nt
Fc1ccccc1CN1CCC(Cc2ccccc2)CC1	-25%	?	?	nt	0.89µM*	62%
CS(=O)c1ccc(-c2nc(-c3ccc(F)cc3)c(-c3ccncc3)[nH]2)cc1 (configuration not stated)	3%	nt	nt	9%[59 µM]	nt	nt
CC(=O)OCCN1C(=O)c2c(C)nc3ccc(S(=O)(=O)N4CCOCC4)cc3c2C1=O	-1%	nt	nt	nt	nt	nt
Cc1ccc(C2C=C(c3ccccc3)Nc3nc(NS(=O)(=O)c4ccccc4)nn32)cc1 (configuration not stated)	nt	2%	48%	14µM*	-8%	nt
Clc1ccc(SCNc2ccccc2Cl)cc1	45µM*	47%	106%	31%	73%	nt
COc1cccc(NC(=O)Nc2cc(-c3cn4cccnc4n3)ccc2OC)c1	nt	-28%	-17%	-31%[59 µM]	-14%	nt
C#CCOCCOCCOCCNc1nc(N2CCN(C(=O)CCCCCCCCCCNC(=O)Cn3cc(C[C@@H](C)O)nn3)CC2)nc(N2CCN(C(=O)CCCCCCCCCCNC(=O)[C@@H]([C@H](C)CC)n3cc(CCCCCN)nn3)CC2)n1	nt	?	?	-3%[2.33 µM]	56µM*	-5%
O=C(Cn1nc(C(F)(F)F)c2c1CCCC2)Nc1ccc(Br)cc1	nt	0%	25%	-6%[59 µM]	1%	nt
C=C1c2cccc(OC)c2O[C@H](C(=O)OCC)[C@@H]1CCC(C)C	-1%	nt	nt	32µM*	nt	nt
Cc1ccc2c(c1)-c1nc(-c3ccc(Cl)cc3)cc(-c3coc4ccccc4c3=O)c1CO2	nt	-21%	30%	-27%[59 µM]	-6%	nt
Cn1c(=O)c2c(nc(CN3CCN(c4ccccc4F)CC3)n2Cc2ccccc2F)n(C)c1=O	nt	nt	23%	2%[59 µM]	-14%	nt
Cc1cccc(NC(=O)c2cc(-c3ccco3)nc3ccccc23)n1	22µM*	?	34%	32µM*	-26%	-6%
COc1ccc(F)cc1C(=O)C1CCCN(Cc2cnc(N3CCCC3)s2)C1 (configuration not stated)	1%	-9%	11%[57 µM]	nt	-15%	-20%
Cc1ccc(C)c(NC(=O)N2CCC(N3CCN(Cc4ccc(F)cc4)C(=O)C3=O)CC2)c1	nt	-8%	23%	3%[59 µM]	-17%	nt
CC(=O)N1CCCc2cc(S(=O)(=O)N3CCCC(C(=O)N4CCN(c5cc(C)ccc5C)CC4)C3)ccc21 (configuration not stated)	-9%	-31%[57.1 µM]	19%	2%	4µM*	nt
O=C(C1=C(O)C(=O)N(CC2CCCO2)C1c1ccc(Cl)cc1)c1ccco1 (configuration not stated)	14%	-3%	10%	1%[59 µM]	-29%	nt
COc1ccc(S(=O)(=O)Nc2c(C(=O)O)[nH]c3ccccc23)cc1OC	?	?	-14%	13µM*	?	-9%
Cc1ccnc(Nc2nc(-c3sc(C)nc3C)cs2)c1	nt	nt	?	nt	79µM*	nt
COCCNC(=O)COc1ccc(Nc2ccccc2)cc1	-20%	?	0%	50µM*	-21%	-1%
